Assay results taken from the supplement of paper PMC6279402.
Structures can show the parent of a compound that is named as a salt. ± gives the standard deviation of the averaged measurements.

Tested on: A549
Assay: relative viability (normalised to negative control = 1, bortezomib = 0) (fraction); higher = less cytotoxic
Conditions: inflammatory serum-free RHB-A with cytokines + LPS, 5 d + 24 h CellTiter-Blue
[1] = compound 30 nM, GSK126 pretreatment: 5 uM GSK126
[2] = compound 30 nM, GSK126 pretreatment: none (vehicle)
[3] = compound 300 nM, GSK126 pretreatment: 5 uM GSK126
[4] = compound 300 nM, GSK126 pretreatment: none (vehicle)

## CN1CC[C@H](c2c(O)cc(O)c3c(=O)cc(-c4ccccc4Cl)oc23)[C@H](O)C1 [Flavopiridol (Alvocidib)]
[1]
  relative viability: 0.777 ± 0.11
[2]
  relative viability: 0.771 ± 0.15
[3]
  relative viability: 0.0118 ± 0.0013
[4]
  relative viability: 0.0301 ± 0.0094

## COc1ccc(S(=O)(=O)N(C(C)=O)c2ccccc2/C=C/c2cc[n+]([O-])cc2)cc1
[1]
  relative viability: 0.924 ± 0.032
[2]
  relative viability: 0.914 ± 0.033
[3]
  relative viability: 0.663 ± 0.032
[4]
  relative viability: 0.623 ± 0.056

## COc1nc(N)nc2c1ncn2[C@@H]1O[C@H](CO)[C@@H](O)[C@@H]1O [Nelarabine]
[1]
  relative viability: 0.838 ± 0.12
[2]
  relative viability: 0.875 ± 0.13
[3]
  relative viability: 0.96 ± 0.16
[4]
  relative viability: 0.956 ± 0.14

## CCN(CC)CCCC(C)Nc1c2ccc(Cl)cc2nc2ccc(OC)cc12 (configuration not stated)
[1]
  relative viability: 0.836 ± 0.066
[2]
  relative viability: 0.847 ± 0.051
[3]
  relative viability: 1.02 ± 0.091
[4]
  relative viability: 1.02 ± 0.11

## O=C(O)C1(C(=O)O)CCC1.[NH2-].[NH2-].[Pt+2] [Carboplatin]
[1]
  relative viability: 0.75 ± 0.042
[2]
  relative viability: 0.748 ± 0.059
[3]
  relative viability: 0.742 ± 0.048
[4]
  relative viability: 0.812 ± 0.0056

## COc1cc2c(N3CCN(C(=O)Nc4ccc(OC(C)C)cc4)CC3)ncnc2cc1OCCCN1CCCCC1 [Tandutinib (MLN518)]
[1]
  relative viability: 0.74 ± 0.03
[2]
  relative viability: 0.735 ± 0.071
[3]
  relative viability: 0.829 ± 0.075
[4]
  relative viability: 0.862 ± 0.1

## O=C(c1ccc(OCCN2CCCCC2)cc1)c1c(-c2ccc(O)cc2)sc2cc(O)ccc12 [Raloxifene HCl; Raloxifene hydrochloride]
[1]
  relative viability: 0.955 ± 0.064
[2]
  relative viability: 0.897 ± 0.094
[3]
  relative viability: 0.961 ± 0.043
[4]
  relative viability: 0.987 ± 0.058

## CC(C)Cn1cnc2c(N)nc3ccccc3c21 [Imiquimod]
[1]
  relative viability: 0.8017 ± 0.004
[2]
  relative viability: 0.794 ± 0.058
[3]
  relative viability: 0.863 ± 0.059
[4]
  relative viability: 0.911 ± 0.019

## Cn1c(=O)n(-c2ccc(C(C)(C)C#N)cc2)c2c3cc(-c4cnc5ccccc5c4)ccc3ncc21
[1]
  relative viability: 0.581 ± 0.063
[2]
  relative viability: 0.624 ± 0.034
[3]
  relative viability: 0.209 ± 0.0083
[4]
  relative viability: 0.21 ± 0.0091

## CO[C@H](C(=O)[C@@H](O)[C@@H](C)O)[C@@H]1Cc2cc3cc(O[C@H]4C[C@@H](O[C@H]5C[C@@H](O)[C@H](O)[C@@H](C)O5)[C@H](O)[C@@H](C)O4)c(C)c(O)c3c(O)c2C(=O)[C@H]1O[C@H]1C[C@@H](O[C@H]2C[C@@H](O[C@H]3C[C@](C)(O)[C@H](O)[C@@H](C)O3)[C@@H](O)[C@@H](C)O2)[C@H](O)[C@@H](C)O1 [Plicamycin]
[1]
  relative viability: 0.1 ± 0.012
[2]
  relative viability: 0.183 ± 0.058
[3]
  relative viability: 0.00825 ± 0.00088
[4]
  relative viability: 0.0263 ± 0.0054

## Nc1cccc2c1CN(C1CCC(=O)NC1=O)C2=O (configuration not stated) [Lenalidomide]
[1]
  relative viability: 0.854 ± 0.11
[2]
  relative viability: 0.789 ± 0.061
[3]
  relative viability: 0.882 ± 0.059
[4]
  relative viability: 0.82 ± 0.035

## Cc1ccc(NC(=O)c2ccc(CN3CCN(C)CC3)cc2)cc1Nc1nc(-c2cccnc2)cs1 [Masitinib(AB1010)]
[1]
  relative viability: 0.802 ± 0.1
[2]
  relative viability: 0.761 ± 0.1
[3]
  relative viability: 0.841 ± 0.11
[4]
  relative viability: 0.979 ± 0.091

## NC1(Cc2ccc(Cl)cc2)CCN(c2ncnc3[nH]ccc23)CC1
[1]
  relative viability: 0.832 ± 0.029
[2]
  relative viability: 0.844 ± 0.05
[3]
  relative viability: 0.839 ± 0.1
[4]
  relative viability: 0.875 ± 0.023

## NC(=O)NO [Hydroxyurea]
[1]
  relative viability: 0.998 ± 0.13
[2]
  relative viability: 1.05 ± 0.1
[3]
  relative viability: 1.09 ± 0.071
[4]
  relative viability: 1.06 ± 0.05

## S=c1[nH]cnc2nc[nH]c12 [Mercaptopurine]
[1]
  relative viability: 0.9493 ± 0.0049
[2]
  relative viability: 0.969 ± 0.053
[3]
  relative viability: 0.958 ± 0.067
[4]
  relative viability: 0.984 ± 0.011

## O=C(NC1CCNCC1)c1n[nH]cc1NC(=O)c1c(Cl)cccc1Cl
[1]
  relative viability: 0.969 ± 0.17
[2]
  relative viability: 0.924 ± 0.074
[3]
  relative viability: 0.0464 ± 0.029
[4]
  relative viability: 0.136 ± 0.057

## Nc1nc(F)nc2c1ncn2[C@@H]1O[C@H](COP(=O)(O)O)[C@@H](O)[C@@H]1O [Fludarabine; Fludarabine phosphate]
[1]
  relative viability: 0.858 ± 0.071
[2]
  relative viability: 0.879 ± 0.098
[3]
  relative viability: 0.891 ± 0.089
[4]
  relative viability: 0.842 ± 0.055

## Nc1ncnc2c1c(-c1cnc3[nH]ccc3c1)nn2C1CCCC1
[1]
  relative viability: 0.767 ± 0.06
[2]
  relative viability: 0.797 ± 0.071
[3]
  relative viability: 0.494 ± 0.039
[4]
  relative viability: 0.533 ± 0.069

## CNC(=O)c1cc(Oc2ccc(NC(=O)Nc3ccc(Cl)c(C(F)(F)F)c3)c(F)c2)ccn1 [Regorafenib; BAY 73-4506(Regorafenib)]
[1]
  relative viability: 0.913 ± 0.055
[2]
  relative viability: 0.892 ± 0.016
[3]
  relative viability: 1.02 ± 0.031
[4]
  relative viability: 0.913 ± 0.014

## CC(=O)O[C@@]12CO[C@@H]1C[C@H](O)[C@@]1(C)C(=O)[C@H](O)C3=C(C)[C@@H](OC(=O)[C@H](O)[C@@H](NC(=O)OC(C)(C)C)c4ccccc4)C[C@@](O)([C@@H](OC(=O)c4ccccc4)[C@H]21)C3(C)C [Docetaxel]
[1]
  relative viability: 0.491 ± 0.058
[2]
  relative viability: 0.349 ± 0.015
[3]
  relative viability: 0.583 ± 0.053
[4]
  relative viability: 0.429 ± 0.011

## CC(C)c1cnn2c(NCc3ccccc3)cc(NCCCCCCN)nc12 [BS-181 hydrochloride]
[1]
  relative viability: 0.804 ± 0.083
[2]
  relative viability: 0.821 ± 0.11
[3]
  relative viability: 0.853 ± 0.063
[4]
  relative viability: 0.895 ± 0.049

## CNC(=O)c1ccccc1Sc1ccc2c(/C=C/c3ccccn3)n[nH]c2c1
[1]
  relative viability: 0.898 ± 0.013
[2]
  relative viability: 0.875 ± 0.039
[3]
  relative viability: 0.835 ± 0.13
[4]
  relative viability: 0.891 ± 0.063

## CNC(=O)Nc1ccc(-c2nc(N3CC4CCC(C3)O4)c3cnn(C4CCC5(CC4)OCCO5)c3n2)cc1
[1]
  relative viability: 0.424 ± 0.074
[2]
  relative viability: 0.432 ± 0.012
[3]
  relative viability: 0.226 ± 0.011
[4]
  relative viability: 0.237 ± 0.035

## Cc1ccc(-n2nc(C(C)(C)C)cc2NC(=O)Nc2ccc(OCCN3CCOCC3)c3ccccc23)cc1
[1]
  relative viability: 1.13 ± 0.13
[2]
  relative viability: 0.937 ± 0.18
[3]
  relative viability: 1.32 ± 0.064
[4]
  relative viability: 1.13 ± 0.23

## Nc1ncn([C@@H]2O[C@H](CO)[C@@H](O)[C@H]2O)c(=O)n1 [Azacitidine; 5-azacytidine]
[1]
  relative viability: 0.841 ± 0.27
[2]
  relative viability: 0.854 ± 0.13
[3]
  relative viability: 0.903 ± 0.15
[4]
  relative viability: 0.996 ± 0.13

## S=P(N1CC1)(N1CC1)N1CC1 [Thiotepa]
[1]
  relative viability: 1.01 ± 0.054
[2]
  relative viability: 0.949 ± 0.017
[3]
  relative viability: 0.919 ± 0.064
[4]
  relative viability: 0.935 ± 0.032

## C[C@@H]1CCN(C(=O)CC#N)C[C@@H]1N(C)c1ncnc2[nH]ccc12
[1]
  relative viability: 1.05 ± 0.18
[2]
  relative viability: 0.99 ± 0.17
[3]
  relative viability: 1.31 ± 0.067
[4]
  relative viability: 1.28 ± 0.1

## Cc1ccc(-c2cc(C(F)(F)F)nn2-c2ccc(S(N)(=O)=O)cc2)cc1 [Celecoxib]
[1]
  relative viability: 0.842 ± 0.065
[2]
  relative viability: 0.787 ± 0.09
[3]
  relative viability: 0.783 ± 0.13
[4]
  relative viability: 0.908 ± 0.14
